This note sets out measurements from PubChem BioAssay (NCATS).

Records with an inconclusive call do not appear. The source made the active and inactive calls. Unless noted, the call rests on the fitted dose curve; in most records, active means well fitted curve in the direction sought with a large enough effect; inconclusive means small, poorly fitted or top-dose-only effect, or another doubt; inactive means no such curve, though single readings can be large; an effect the other way counts as inactive or inconclusive.

For test [1], the target named is Transient receptor potential cation channel subfamily V member 1 (Homo sapiens) (UniProt Q8NER1). The experiment in a line: HTS Assay for Compounds that Act as Enhancers of the Vanilloid Receptor 1 (AID 488979). Further: 0% is about no effect. The method in brief: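 Calcium influx kinetics via Fluo-8 (480/520 nm) in TRPV1-expressing cells, 2000/well cultured overnight at 35.5C. Compound-alone read 3 min (agonist phase), followed by EC20 capsaicin challenge for 2 min (enhancer phase).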

The target in test [2] is Thyrotropin receptor (Homo sapiens) (UniProt P16473). The experiment in a line: qHTS Assay for Antagonists of the Thyroid Stimulating Hormone Receptor (AID 488980). Further: series mostly up to about 58 µM; 0% is about no effect. In outline: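 Cells expressing human TSHR (HEK293) are dispensed in HBSS/HEPES containing 70 uM RO 20-1724, compound is added, then TSH at EC80 (4 nM final). Antibody in lysis buffer follows, 30 minutes at room temperature before HTRF detection.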
A general note: In qHTS, concentration-response curves come from the screen itself.

Test [3] deals with D(1A) dopamine receptor (Homo sapiens) (UniProt P21728). The experiment in a line: HTS Assay for Allosteric Agonists of the Human D1 Dopamine Receptor: Primary Screen for Agonists (AID 488981). Further: 0% is about no effect. The method in brief:
(§1)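 Calcium flux in an inducible, force-coupled HEK293 Trex D1 line (overnight at 30 C): agonist mode is the 180 s kinetic read after compound; potentiator mode is the following 180 s read after dopamine at EC20.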

For test [4] the target is unchanged. The experiment in a line: HTS Assay for Allosteric Agonists of the Human D1 Dopamine Receptor: Primary Screen for Antagonists (AID 488983).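 Further: calcium flux response to an EC80 dopamine challenge measured with no-wash dye; on the % scale 0 is the no-effect control and ±100 the full control effect; nearly all actives have a fitted effect of over 65% in size.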 In outline:
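Tetracycline-induced HEK293 T-REx D1 line, force-coupled to calcium flux, read with no-wash calcium dye. Compound added after 10 s baseline, read 180 s for agonism, then EC80 dopamine added and read a further 180 s.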

Test [5] is described as follows: Validation screen for small molecules that induce genotoxicity in human embryonic kidney (HEK293T) cells expressing luciferase-tagged ELG1 (AID 493106). Further: 0% is about no effect. The method in brief:
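HEK293T cells expressing luciferase-tagged ELG1, 2,000 cells/well, exposed to compound 16 hr at 37 °C, 5% CO2. Luciferase read after ONE-Glo, 30 min at room temperature; increased signal indicates genetic stress.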

Test [6] addresses ATPase family AAA domain-containing protein 5 (Homo sapiens) (UniProt Q96QE3). The experiment in a line: Validation screen for small molecules that inhibit ELG1-dependent DNA repair in human embryonic kidney (HEK293T) cells expressing luciferase-tagged ELG1 (AID 493107).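 Further: cells co-treated with the DNA-damaging agent 5-fluorouridine alongside compound; series mostly up to about 46 µM; on the % scale 0 is the no-effect control and ±100 the full control effect; inhibitors lower the ELG1-luciferase luminescence signal; nearly all actives have a fitted effect of over 70% in size.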 In outline:
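HEK293T cells expressing luciferase-tagged ELG1, 2,000 per well, treated with 5-fluorouridine plus compound for 16 h at 37 C. ONE-Glo luminescence after 30 min at room temperature reports ELG1 reporter level.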

The target in test [7] is Thyrotropin-releasing hormone receptor (Homo sapiens) (UniProt P34981). The experiment in a line: qHTS for Small Molecule Agonists and Allosteric Enhancers of Human TRH Receptor: Validation Screen for Agonists (AID 493127;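 active means calcium activation more than 3 SD above the typical response in the agonist read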; further: 0% is about no effect). Conditions: TRH receptor agonist cell assay; at 2 µM; stronger effect = higher value. In outline: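 TRHR cells loaded with fluo-8 calcium dye; FDSS kinetic fluorescence (Ex 480/Em 530) read at 1 s/cycle after 23 nL compound addition. Agonist-mode calcium response recorded before the 10 nM TRH (EC20) addition.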

A short description of test [8]: Nrf2 qHTS screen for inhibitors: Validation (AID 493153; active means well fitted inhibition curve with a large enough effect in the main read-out, with a control signal flat, not every such curve was filed as active). Particulars: viability change: measured here: cytotoxicity max response. In outline: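 A549 cells carrying ARE-firefly luciferase reporter, 5000 cells/well in 5% FBS OPTI-MEM, treated with compound over a concentration series for 18-24 h at 37 C. Luciferase luminescence gave Nrf2 activity; CellTiter-Fluor fluorescence gave viability.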

A short description of test [9]: qHTS for Inhibitors of Cell Surface uPA Generation: Validation Assay (AID 493164). Further: 0% is about no effect. In outline:
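RAW 264.7 cells (4000/well) were plated overnight, then exposed for 18 h at 37 C, 5% CO2 to compounds in a 7-point 1:5 titration (2.45 nM–38.3 uM final). Intracellular ATP was read by ATP-Lite luminescence.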

Test [10] has as its target Galactokinase (Homo sapiens) (UniProt P51570). The experiment in a line: qHTS Validation Assay for Inhibitors of Human Galactokinase (GALK) (AID 493189). Further: 0% is about no effect. In outline: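 Compounds were pin-transferred into ATP buffer, then GALK-galactose mix was added (final 5 nM enzyme, 100 uM galactose, 35 uM ATP). After 1 h at room temperature, remaining ATP was measured luminescently.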

A short description of test [11]: Validation screen for small molecules that induce DNA re-replication in SW480 colon adenocarcinoma cells (AID 504364). Further: 0% is about no effect. The method in brief: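 SW480 cells (250/well) exposed 48 h at 37 C, 5% CO2, then Hoechst-stained 40 min. Nuclear DNA content imaged by fluorescence scanning (405 nm excitation, 500-530 nm emission); re-replication scored as increased nuclei with elevated intensity.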

Test [12] addresses Peptidyl-prolyl cis-trans isomerase NIMA-interacting 1 (Homo sapiens) (UniProt Q13526). The experiment in a line: qHTS Validation Assay to Find Inhibitors of Pin1 (AID 504536; active means well fitted inhibition curve with a large enough effect in the polarisation, with a control signal flat, not every such curve was filed as active; the % refers to the polarisation;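 further: 0% = full Pin1 enzyme wells and -100% = no-enzyme wells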). In outline: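 Fluorescence polarization competition: compounds (titration) displace HiFluor-488-labeled Pin1-1b peptide from Pin1 (0.3 uM final) in pH 7.5 HEPES buffer with DTT, 10 min at room temperature; %Activity normalized to no-enzyme wells, curves fitted.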

Test [13] addresses Phosphoglycerate kinase, glycosomal (Trypanosoma brucei brucei) (UniProt P07378). The experiment in a line: qHTS Validation Assay to Find Inhibitors of Phosphoglycerate Kinase (AID 504547).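 Further: control wells lack PGK and mark full inhibition.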 The method in brief: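 Inhibition of the enzyme is judged by a Kinase-Glo Plus luminescent signal following a one-hour incubation at room temperature. Because 1,3-BPG is unstable, it is made in situ by GAPDH at 100nM final; no-PGK wells define the baseline.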

For test [14], the target named is phosphoglycerate mutase (Leishmania major) (UniProt Q4Q090). The experiment in a line: qHTS Validation Assay to Find Inhibitors of Phosphoglycerate Mutase (AID 504548).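 Further: end-point luminescence from Kinase-GloPlus after the PGAM reaction; series mostly up to about 58 µM; on the % scale 0 is the no-effect control and ±100 the full control effect.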 In outline:
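L. major PGAM (1.25nM final) was added to substrate buffer and pinned compound, incubated 45 minutes at room temperature, then Kinase-GloPlus added; luminescence read after 10 minutes. Buffer: 100 mM TEA pH 7.6, 5 mM MgCl2, 0.01% Tween-20.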

Test [15] in a line: Inducers of the Endoplasmic Reticulum Stress Response (ERSR) in human glioma: Validation (AID 504836). Further: 0% is about no effect. In outline:
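ERSR induction read as luciferase luminescence (Bright-Glo, 10 min at room temperature) in stably transfected human U87-MG glioma cells exposed to compounds for 16 h, using GRP78 as sensor.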

Test [16] addresses Ubiquitin carboxyl-terminal hydrolase 1 (Homo sapiens) (UniProt O94782). The experiment in a line: Inhibitors of USP1/UAF1: Pilot qHTS (AID 504865).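 Further: rhodamine fluorescence freed from ubiquitin-rhodamine substrate followed over time; top concentration of the series differs between compounds; on the % scale 0 is the no-effect control and ±100 the full control effect; nearly all actives have a fitted effect of over 35% in size.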 The method in brief:
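Kinetic fluorescence assay: 1nM USP1/UAF1, 15 min compound preincubation, then 150nM Ub-Rho; 480/540 nm.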

The nature of test [17]: qHTS for Inhibitors of ATXN expression: Validation of Cytotoxic Assay (AID 588349). Further: on the % scale 0 is the no-effect control and ±100 the full control effect. The method in brief:
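HEK293 cells treated with titrated compound for 72 hr at 37 degrees C; viability read as intracellular ATP by CellTiter Glo luminescence.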

The target of test [18] is D(1A) dopamine receptor (Homo sapiens) (UniProt P21728). The experiment in a line: HTS Assay for Allosteric Agonists of the Human D1 Dopamine Receptor: Primary Screen for Potentiators (AID 488982). Further: 0% is about no effect. In outline: as §1
Test [19] deals with ATP-dependent 6-phosphofructokinase (Trypanosoma brucei brucei) (UniProt O15648). The experiment in a line: qHTS Assay to Find Inhibitors of T. brucei phosphofructokinase: hit validation (AID 492961).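 Further: luminescence reports ADP formed as PFK phosphorylates fructose-6-phosphate with ATP; series mostly up to about 51 µM; on the % scale 0 is the no-effect control and ±100 the full control effect.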 The method in brief:
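Measures ADP output of PFK (1.25 nM) at 0.1 mM ATP, 0.5 mM F6P, pH 8.0 TEA buffer with 5 mM MgCl2. No-enzyme wells define full inhibition; uninhibited enzyme wells define zero.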

Sequence of D(1A) dopamine receptor (Homo sapiens) (P21728 whole entry, looked up): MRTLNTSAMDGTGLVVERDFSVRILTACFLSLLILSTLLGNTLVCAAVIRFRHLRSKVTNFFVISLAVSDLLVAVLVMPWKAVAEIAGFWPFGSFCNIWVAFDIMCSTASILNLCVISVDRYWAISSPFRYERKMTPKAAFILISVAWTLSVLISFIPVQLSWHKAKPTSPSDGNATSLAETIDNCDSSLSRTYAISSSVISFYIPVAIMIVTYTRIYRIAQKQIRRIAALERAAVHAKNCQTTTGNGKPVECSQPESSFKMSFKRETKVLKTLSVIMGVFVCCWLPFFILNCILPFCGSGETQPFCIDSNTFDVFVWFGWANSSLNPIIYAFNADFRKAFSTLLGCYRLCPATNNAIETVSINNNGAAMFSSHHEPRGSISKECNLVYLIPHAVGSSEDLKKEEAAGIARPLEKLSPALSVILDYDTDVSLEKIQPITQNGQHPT
Sequence of Phosphoglycerate kinase, glycosomal (Trypanosoma brucei brucei) (P07378 whole entry, looked up): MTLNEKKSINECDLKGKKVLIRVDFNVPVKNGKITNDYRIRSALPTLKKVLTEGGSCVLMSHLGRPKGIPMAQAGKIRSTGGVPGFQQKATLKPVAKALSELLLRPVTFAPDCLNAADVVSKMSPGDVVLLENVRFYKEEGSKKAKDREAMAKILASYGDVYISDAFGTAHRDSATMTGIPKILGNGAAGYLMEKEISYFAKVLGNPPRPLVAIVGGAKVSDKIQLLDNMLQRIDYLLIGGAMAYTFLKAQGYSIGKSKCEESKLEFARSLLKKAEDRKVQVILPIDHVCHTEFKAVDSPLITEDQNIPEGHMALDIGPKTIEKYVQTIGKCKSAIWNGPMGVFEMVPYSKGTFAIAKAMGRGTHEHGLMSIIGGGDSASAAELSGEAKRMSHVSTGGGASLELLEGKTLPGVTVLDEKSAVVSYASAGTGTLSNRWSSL
Sequence of Galactokinase (Homo sapiens) (P51570 whole entry, looked up): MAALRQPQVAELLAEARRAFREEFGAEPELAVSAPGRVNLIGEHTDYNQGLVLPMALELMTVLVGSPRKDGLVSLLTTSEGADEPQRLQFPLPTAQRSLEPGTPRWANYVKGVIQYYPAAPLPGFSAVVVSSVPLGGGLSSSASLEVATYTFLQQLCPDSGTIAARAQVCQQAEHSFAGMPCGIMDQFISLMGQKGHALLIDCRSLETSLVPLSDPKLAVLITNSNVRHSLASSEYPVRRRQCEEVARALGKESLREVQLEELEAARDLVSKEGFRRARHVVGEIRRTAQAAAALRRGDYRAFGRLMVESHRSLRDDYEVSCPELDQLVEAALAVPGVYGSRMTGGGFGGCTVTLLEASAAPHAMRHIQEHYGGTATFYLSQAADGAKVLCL
Sequence of phosphoglycerate mutase (Leishmania major) (Q4Q090 1-553): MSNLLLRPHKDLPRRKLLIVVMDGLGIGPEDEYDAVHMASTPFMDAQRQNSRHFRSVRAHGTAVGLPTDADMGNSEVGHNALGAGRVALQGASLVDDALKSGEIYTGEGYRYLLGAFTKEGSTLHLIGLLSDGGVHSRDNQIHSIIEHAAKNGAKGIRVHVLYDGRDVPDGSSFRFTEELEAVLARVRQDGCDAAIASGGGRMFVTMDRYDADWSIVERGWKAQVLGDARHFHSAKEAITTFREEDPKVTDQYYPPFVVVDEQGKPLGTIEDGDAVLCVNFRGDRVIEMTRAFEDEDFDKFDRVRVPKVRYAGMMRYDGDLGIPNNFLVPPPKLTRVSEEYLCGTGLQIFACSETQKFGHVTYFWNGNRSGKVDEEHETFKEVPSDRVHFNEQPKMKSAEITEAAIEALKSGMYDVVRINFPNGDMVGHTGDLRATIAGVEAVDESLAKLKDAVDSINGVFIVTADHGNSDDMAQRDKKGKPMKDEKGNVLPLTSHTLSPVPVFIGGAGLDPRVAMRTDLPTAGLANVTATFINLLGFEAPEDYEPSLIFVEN
Sequence of ATPase family AAA domain-containing protein 5 (Homo sapiens) (Q96QE3 whole entry, looked up, the tested form may be a part): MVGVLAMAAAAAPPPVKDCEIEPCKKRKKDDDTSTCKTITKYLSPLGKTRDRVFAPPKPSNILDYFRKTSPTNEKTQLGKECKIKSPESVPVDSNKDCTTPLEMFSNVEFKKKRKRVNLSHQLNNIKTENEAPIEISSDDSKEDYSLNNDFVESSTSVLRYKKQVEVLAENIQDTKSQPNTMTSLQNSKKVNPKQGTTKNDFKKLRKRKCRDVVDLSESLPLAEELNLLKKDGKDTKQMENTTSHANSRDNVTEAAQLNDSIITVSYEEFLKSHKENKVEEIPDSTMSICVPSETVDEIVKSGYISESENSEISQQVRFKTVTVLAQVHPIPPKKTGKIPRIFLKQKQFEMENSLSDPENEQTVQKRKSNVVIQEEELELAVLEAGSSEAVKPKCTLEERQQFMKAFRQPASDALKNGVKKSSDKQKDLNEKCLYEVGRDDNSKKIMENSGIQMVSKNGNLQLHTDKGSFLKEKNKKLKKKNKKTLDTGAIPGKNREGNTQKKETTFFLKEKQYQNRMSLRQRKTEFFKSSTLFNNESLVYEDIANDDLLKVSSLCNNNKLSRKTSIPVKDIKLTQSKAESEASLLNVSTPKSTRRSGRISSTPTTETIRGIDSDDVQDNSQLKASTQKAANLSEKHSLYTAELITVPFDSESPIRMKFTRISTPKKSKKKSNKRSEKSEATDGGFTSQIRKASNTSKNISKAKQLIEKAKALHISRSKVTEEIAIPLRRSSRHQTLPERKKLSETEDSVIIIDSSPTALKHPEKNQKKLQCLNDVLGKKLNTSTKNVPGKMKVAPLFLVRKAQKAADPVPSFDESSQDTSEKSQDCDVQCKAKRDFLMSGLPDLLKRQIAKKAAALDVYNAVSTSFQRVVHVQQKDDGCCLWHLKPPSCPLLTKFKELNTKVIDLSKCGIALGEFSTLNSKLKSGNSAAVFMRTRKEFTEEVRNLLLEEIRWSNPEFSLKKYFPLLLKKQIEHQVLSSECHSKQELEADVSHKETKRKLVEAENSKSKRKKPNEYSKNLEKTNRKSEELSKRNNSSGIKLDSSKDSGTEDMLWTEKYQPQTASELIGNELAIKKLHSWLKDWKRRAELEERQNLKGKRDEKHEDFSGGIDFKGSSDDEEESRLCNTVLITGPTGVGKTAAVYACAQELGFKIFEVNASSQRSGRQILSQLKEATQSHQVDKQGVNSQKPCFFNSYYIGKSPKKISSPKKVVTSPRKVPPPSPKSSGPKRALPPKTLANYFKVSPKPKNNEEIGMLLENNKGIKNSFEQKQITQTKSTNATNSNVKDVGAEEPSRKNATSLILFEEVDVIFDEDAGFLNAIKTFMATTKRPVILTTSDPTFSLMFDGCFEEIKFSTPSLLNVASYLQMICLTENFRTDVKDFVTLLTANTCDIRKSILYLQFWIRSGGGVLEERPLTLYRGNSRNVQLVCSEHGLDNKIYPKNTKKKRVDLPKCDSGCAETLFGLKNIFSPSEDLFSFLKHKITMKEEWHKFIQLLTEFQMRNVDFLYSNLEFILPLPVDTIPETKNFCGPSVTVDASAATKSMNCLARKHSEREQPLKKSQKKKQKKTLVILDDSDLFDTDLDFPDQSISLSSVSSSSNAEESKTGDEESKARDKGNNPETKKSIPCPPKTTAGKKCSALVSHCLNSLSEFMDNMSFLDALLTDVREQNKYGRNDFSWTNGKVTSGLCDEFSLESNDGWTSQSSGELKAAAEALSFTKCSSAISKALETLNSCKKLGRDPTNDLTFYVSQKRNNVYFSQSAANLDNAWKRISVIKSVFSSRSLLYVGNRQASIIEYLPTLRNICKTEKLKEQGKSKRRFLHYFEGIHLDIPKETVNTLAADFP
Sequence of Ubiquitin carboxyl-terminal hydrolase 1 (Homo sapiens) (O94782 whole entry, looked up): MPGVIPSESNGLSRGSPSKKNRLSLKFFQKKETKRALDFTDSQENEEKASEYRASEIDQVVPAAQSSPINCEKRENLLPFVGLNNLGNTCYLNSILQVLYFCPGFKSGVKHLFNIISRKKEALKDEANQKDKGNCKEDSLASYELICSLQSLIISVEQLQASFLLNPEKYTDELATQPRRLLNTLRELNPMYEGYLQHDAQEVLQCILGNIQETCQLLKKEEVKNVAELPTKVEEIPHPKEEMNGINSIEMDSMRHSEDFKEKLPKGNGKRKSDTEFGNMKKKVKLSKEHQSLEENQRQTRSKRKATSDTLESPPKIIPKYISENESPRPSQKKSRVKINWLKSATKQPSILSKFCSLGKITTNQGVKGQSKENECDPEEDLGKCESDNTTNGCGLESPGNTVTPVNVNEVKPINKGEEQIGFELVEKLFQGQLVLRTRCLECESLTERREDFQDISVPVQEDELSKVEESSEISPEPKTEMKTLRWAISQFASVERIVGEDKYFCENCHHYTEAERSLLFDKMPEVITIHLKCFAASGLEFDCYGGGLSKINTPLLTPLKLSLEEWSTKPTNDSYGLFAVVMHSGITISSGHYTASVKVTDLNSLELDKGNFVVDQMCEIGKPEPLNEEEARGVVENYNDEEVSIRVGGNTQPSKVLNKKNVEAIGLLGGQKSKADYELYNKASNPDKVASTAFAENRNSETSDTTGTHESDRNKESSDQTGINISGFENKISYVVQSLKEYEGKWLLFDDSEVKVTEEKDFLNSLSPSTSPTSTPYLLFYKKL
Sequence of Thyrotropin-releasing hormone receptor (Homo sapiens) (P34981 whole entry, looked up): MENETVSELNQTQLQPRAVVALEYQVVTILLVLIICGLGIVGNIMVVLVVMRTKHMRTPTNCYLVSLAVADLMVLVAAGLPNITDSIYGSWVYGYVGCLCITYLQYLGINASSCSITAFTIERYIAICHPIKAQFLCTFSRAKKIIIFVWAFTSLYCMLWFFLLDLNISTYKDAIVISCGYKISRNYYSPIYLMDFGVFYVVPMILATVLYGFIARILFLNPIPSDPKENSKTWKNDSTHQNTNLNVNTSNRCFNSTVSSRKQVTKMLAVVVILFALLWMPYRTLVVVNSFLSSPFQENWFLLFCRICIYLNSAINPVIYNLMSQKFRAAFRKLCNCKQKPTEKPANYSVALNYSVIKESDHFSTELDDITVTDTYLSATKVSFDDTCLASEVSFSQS
Sequence of Peptidyl-prolyl cis-trans isomerase NIMA-interacting 1 (Homo sapiens) (Q13526 whole entry, looked up): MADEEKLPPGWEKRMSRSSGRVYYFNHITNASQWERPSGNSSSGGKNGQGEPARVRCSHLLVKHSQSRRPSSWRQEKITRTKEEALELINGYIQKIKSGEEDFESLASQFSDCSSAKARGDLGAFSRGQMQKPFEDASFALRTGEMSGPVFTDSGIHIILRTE

`C#CCOC(=O)C1=CCCN(C)C1`: the result in [1], in test [2], in test [5], in test [8], in test [9] and in [10] was inactive. Also, the outcome in test [11], in test [12], in [13], in [14] and in test [17] was inactive. Further, the Potency entry in [3], in test [4], in test [6], in [15] and in test [16] was “inactive” throughout. Further, the activation in [7] was 3.19% (inactive). Besides, in [8], the viability change was -2.85%.

As to `CC(=O)[C@H]1CCC2C3CC[C@H]4C[C@H](O)CC[C@]4(C)C3CC[C@@]21C` (some centres undefined), the result in test [1], in [2], in [5], in test [8], in test [9] and in test [10] was inactive. Also, the result in test [11], in test [13], in [14] and in [17] was inactive. The Potency entry in test [3], in [4], in test [6] and in test [16] was “inactive” each time. Further, the activation in test [7] was -6% (inactive). Moreover, in [8], the viability change was -0.378%.

As for `NC(CCP(=O)(O)O)C(=O)O` (centres undefined), the result in test [1], in test [2], in [5], in test [8], in test [9] and in test [10] was inactive. Besides, the outcome in [11], in test [12], in test [13], in test [14] and in [17] was inactive. For the same molecule, the Potency result in test [3], in [4], in test [6], in test [15] and in test [16] was “inactive” in each case. Moreover, in [7], the activation was -3% (inactive). In addition, the viability change in test [8] was 2.18%.

For the molecule `O=C(Cc1ccc(Cl)c(Cl)c1)N1CCCCC1CN1CCCC1` (centres undefined), the outcome in test [1], in test [2], in test [5], in test [8], in [9] and in test [10] was inactive. The molecule was classed as inactive in test [11], in test [12], in test [13] and in test [14]. Further, the Potency result in test [3], in test [4], in test [6], in test [15] and in test [16] was “inactive” in each case. Also, the activation in [7] was 1.12% (inactive). The viability change in test [8] came to 7.56%.

On to `CC(Cc1ccc(O)cc1)NCC(O)c1cc(O)cc(O)c1` (centres undefined), for which the result in test [1], in test [2], in test [18], in test [5], in test [8] and in test [9] was inactive. The outcome in test [10], in [11], in [12], in test [13], in [14] and in [17] was inactive. Besides, the Potency entry in test [3], in [4], in test [6] and in test [16] was “inactive” each time. Also, in test [7], the activation is 0.688% (inactive). Besides, the viability change in [8] was -4.39%.

`NC(=O)CN1CC(O)CC1=O` (centres undefined): the outcome in test [1], in [2], in test [5], in [8], in test [9] and in test [10] was inactive. Also, the outcome in test [11], in [12], in test [13], in test [14] and in [17] was inactive. Also, the Potency entry in test [3], in [4], in test [19], in [6], in test [15] and in test [16] was “inactive” throughout. For the same molecule, the activation in test [7] was 1.25% (inactive). The viability change in test [8] was 1.59%.

Regarding `NC(=NCCC[C@H](N)C(=O)O)N[N+](=O)[O-]`, the result in test [1], in test [2], in test [18], in [5], in [8] and in test [9] was inactive. Besides, the call in test [10], in test [11], in [12], in test [13], in [14] and in test [17] was inactive. Besides, the Potency result in [3], in test [4], in test [6] and in test [16] was “inactive” throughout. Besides, the activation in test [7] is 0.625% (inactive). Moreover, the viability change in test [8] was determined as 3.87%.
